# Data published in PubChem BioAssay (NCI).
# Compounds without any hit were thinned out: in the full panel of roughly 83,000, 20% have a hit.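 Cells were grown in 96-well plates and exposed to the test compound at a single concentration for 48 hours; results are reported as percent growth, with values below 10 considered active.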 Activity calls are given as the source filed them.
# Tested on: MDA-MB-468 breast
# Experiment: NCI-60 one-dose screen, 48 h (100 = growth as untreated, 0 = no growth, -100 = all killed)
# Conditions: 10 µM unless noted
row,SMILES,growth
1,Clc1nc(N2CCC[N+]3(CC2)CC[N+]2(CCCNCC2)CC3)nc(N2CCC[N+]3(CC2)CC[N+]2(CCCNCC2)CC3)n1 (centres undefined),65.8% (inactive)
2,CC(C)(C)[Si](C)(C)OC1[C@@H](O[Si](C)(C)C(C)(C)C)[C@@H](CNC(=O)NC(=O)CCl)O[C@H]1n1cnc2c(NC(=O)Nc3ccccc3)ncnc21 (some centres undefined),-64.6% (active)
3,CC(=O)Nc1scc[n+]1Cc1ccccc1,103% (inactive)
4,CCCN=C(N)c1ccc(NC(=O)c2ccc(C(=O)Nc3ccc(C(N)=NCCC)cc3)cc2)cc1,67.1% (inactive)
5,CCC(=O)Oc1ccc(/C=N/NC(N)=S)nc1,18.7% (inactive)
6,O=C(N=Nc1c(O)[nH]c2ccccc12)Nc1ccc(F)cc1,103% (inactive)
7,CC(/C=C/c1ccccc1)=N/NC(=O)c1ccncc1,98.8% (inactive)
8,O=C1COc2ccccc2C(=O)N1CCCCNc1ccccc1,94.5% (inactive)
9,COc1cc(-c2nc3ccc(-c4nnc(SCC(=O)Nc5ccc(C(=O)/C=C/c6ccc(Cl)cc6)cc5)o4)cc3[nH]2)cc(OC)c1OC,93% (inactive)
10,CC1=CC2OC34COC3CC(OC(=O)C(F)(F)F)C4(C)C2(C)CC1 (centres undefined),87.5% (inactive)
11,COc1cc2c(c(OC)c1OC)C(=O)CC(c1cccc(NC(=O)c3ccc(C#N)cc3)c1)O2 (centres undefined),48.8% (inactive)
12,C[N+](C)(CCCCCC[N+](C)(C)C1c2ccccc2-c2ccccc21)C1c2ccccc2-c2ccccc21,107% (inactive)
13,CCCCCCCCSc1ncnc2c1ncn2CO,11.9% (inactive)
14,COc1ccc(C2NC(=O)c3cc4c(cc3N2)OCO4)cc1 (centres undefined),-1.6% (active)
